Screening results deposited in PubChem BioAssay by several laboratories.
TAG inh = inhibitors of triacylglycerol accumulation, primary screen, cell-based, uHTS, fluorescence, H9c2; H9c2 cells, Nile Red lipid (TAG) fluorescence; cells loaded with 200 µM oleic acid; inhibition, % at 12.5 µM; 230,000 tested, 0.66% active; AID 651582, 2012;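 active = pattern-corrected inhibition of lipid staining of at least 50% with the nuclear-stain viability signal not falling by more than 50%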;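 note: 0% = DMSO wells and 100% = triacsin C control wells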
H9c2 protect = cardioprotection against H2O2-induced cell death, primary screen, uHTS, H9c2 cells, ATPLite luminescence | AID 588492, 2011 | 360,000 tested, 0.63% active | protection from H2O2 cell death, % at 20 µM | H9c2 cardiomyocytes, H2O2 injury protection, 2 h;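 active = compounds giving at least 50% protection of heart cells from peroxide-induced death in the single-dose screen, raw or plate-pattern-corrected value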;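 note: 0% = DMSO wells with peroxide and 100% = DMSO wells without peroxide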
Gli-Sufu block = Gli-Sufu pathway antagonists, primary screen, luciferase luminescence, Sufu-KO-LIGHT cells, uHTS | inhibition, % at 5 µM | 340,000 tested, 0.74% active | Sufu-KO-LIGHT fibroblasts, Gli luciferase reporter luminescence;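 active = inhibition above about 55%, limit read from the data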;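 note: 0% = DMSO-treated cells and 100% = wells with medium but no cells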
COUP-TFII inh = NR2F2 transcriptional activity inhibitors, primary screen, cell-based, luciferase reporter, HEK293T, luminescence | COUP transcription factor 2 (Homo sapiens), P24468 | HEK293T NGFI-A luciferase reporter | inhibition, % at 8.6 µM | 370,000 tested, 0.7% active | AID 686940, 2013;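 active = inhibition above a per-plate cutoff, mean inhibition of test wells between control levels plus 3 SD, cut at about 38% in these data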;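 note: cells cotransfected with COUP-TFII expression vector driving the NGFI-A reporter; 0% = median of COUP-TF2 test wells and 100% = reporter-only cells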
Target sequence (P24468 whole entry, looked up): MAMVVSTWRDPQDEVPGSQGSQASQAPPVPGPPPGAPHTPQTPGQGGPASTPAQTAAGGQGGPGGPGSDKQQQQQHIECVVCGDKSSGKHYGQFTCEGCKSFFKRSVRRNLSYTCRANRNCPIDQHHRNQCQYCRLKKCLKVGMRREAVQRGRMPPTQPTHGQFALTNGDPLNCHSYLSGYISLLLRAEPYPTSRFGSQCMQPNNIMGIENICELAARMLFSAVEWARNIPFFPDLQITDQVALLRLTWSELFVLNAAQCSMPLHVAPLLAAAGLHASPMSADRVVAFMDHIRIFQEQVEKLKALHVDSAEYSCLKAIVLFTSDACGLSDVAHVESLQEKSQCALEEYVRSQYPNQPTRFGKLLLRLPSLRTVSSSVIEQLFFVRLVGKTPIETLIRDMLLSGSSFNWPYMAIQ
Jurkat NFkB inh = inhibitors of induced NF-kB luciferase reporter, primary screen, TCR NF-kB activation inhibitor project, cell-based, luminescence, uHTS; inhibition, % at 4 µM; Jurkat, PMA/ionomycin-induced NF-kB luciferase reporter; 330,000 tested, 0.53% active; in the data active = inhibition above about 50%
697 NFkB inh = inhibitors of PMA/ionomycin-induced NF-kB reporter, 697 cells, primary screen, B-cell NF-kB inhibitor project, cell-based, luminescence, uHTS. inhibition, % at 4 µM. 330,000 tested, 0.33% active. AID 435022, 2010. 697 B-cell NF-kB luciferase reporter, 16 h; in the data active = inhibition above about 35%
* hit, by the source's call; / = not tested or not shown. This is a sample that favours compounds with a hit; in the whole collection about 2.6% have one here.

SMILES	TAG inh	H9c2 protect	Gli-Sufu block	COUP-TFII inh	Jurkat NFkB inh	697 NFkB inh
CC(C)C[C@@H]1NC(=O)[C@H](C(C)C)NC(=O)c2cc([N+](=O)[O-])cc(I)c2NCC[C@@H](C(N)=O)NC1=O	/	/	-2	/	9	9
CC(OC(=O)CCc1nc2ccccc2c(=O)[nH]1)C(=O)NCc1ccc2c(c1)OCO2 (stereo not drawn)	-3	67*	-13	-2	3	0
CCN(CC)C(=O)CC[C@H]1CC[C@]2(CCCN(Cc3nccn3C)C2)O1	/	/	/	-14	/	/
N#Cc1ccccc1NC(=S)NC(=O)c1cccnc1	-1	-2	-11	1	-5	13
CCc1nc2ccc(C(=O)NCc3ccc4c(c3)OCO4)cn2c1N(CC)CCN(C)C	11	6	/	18	/	/
COC(=O)[C@]12C[C@H](CC(=O)NCCCCc3ccccc3)C(=O)N(Cc3ccc(Cl)cc3Cl)C1=C[C@H](COCc1ccccc1)O[C@@H]2C	/	/	/	8	/	/
N#CCCN(C(=O)COC(=O)CCc1nc2ccccc2c(=O)[nH]1)c1ccc(F)cc1	5	54*	-3	8	3	20
O=C(CNS(=O)(=O)c1ccc([N+](=O)[O-])cc1)N/N=C/c1ccc(O)cc1O	/	55*	6	-18	11	3
O=C(NC1CCCCC1)C(c1ccc2ncccc2c1)N(Cc1ccccc1)C(=O)c1ccc2c(c1)OCCO2 (stereo not drawn)	/	53*	3	13	0	9
C[C@@H](CO)N(Cc1cn(Cc2ccccc2)nn1)S(=O)(=O)c1ccc(F)cc1Br	/	/	/	5	/	/
COc1ccc2[nH]c(=O)c(CN(Cc3nnnn3Cc3ccccc3)CC3CCCO3)cc2c1 (stereo not drawn)	/	67*	0	6	-4	-14
Cc1cnc(C(=O)Nc2nnc(SCc3c(Cl)cccc3Cl)s2)cn1	-5	54*	-7	-14	-6	-30
COc1ccc(C(=O)O/N=C(/c2ccccc2)c2ccncc2)cc1OC	-11	59*	-1	8	4	13
CC(C)C[C@H]1COc2cc(Br)ccc2S(=O)(=O)N1Cc1cn(Cc2ccc(F)cc2)nn1	/	/	/	5	/	/
COc1cccc2c(SCC(=O)N/N=C/c3ccc(O)c(O)c3)cc(C)nc12	/	67*	10	8	/	/
COc1cc(/C=C(/C#N)c2nc3ccccc3[nH]2)ccc1OCC(=O)Nc1ccccc1C(C)C	/	68*	-1	1	30	7
CC(=O)NC(C)c1ccc(Cl)c(Cl)c1 (stereo not drawn)	/	2	-23	2	1	3
COc1cc(OC)c2c(-c3cccc(-c4ccc(C(C)=O)cc4)c3)cc(=O)oc2c1	17	0	12	/	/	-36
CCOC(=O)c1c(NC(=O)C(=O)N/N=C/c2ccc(OCC)cc2)sc2c1CCCCC2	/	0	2	25	3	-4
CC(C)N1CCCCC(NC(=O)c2ccc(F)cc2)C1=O (stereo not drawn)	/	/	/	-14	/	/
Cc1nc(N2CCN(C(=O)c3ccco3)CC2)c2c3c(sc2n1)CC(C)CC3 (stereo not drawn)	16	-20	79*	0	-11	-14
CC1(C(=O)Nc2cccc(OC(F)(F)F)c2)Cc2c(-c3ccc(C(N)=O)cc3)ccnc2O1 (stereo not drawn)	6	56*	/	-11	/	/
CCN(CC)S(=O)(=O)c1ccc(Nc2nc3ccccc3n3nnnc23)cc1	27	83*	-51	-7	-82	-52
O=C(Nc1ccc2oc(-c3ccccc3F)nc2c1)c1ccc([N+](=O)[O-])o1	/	58*	-9	1	1	-40
COc1ccc2c(c1)CC/C(=C\Nc1ccc3c(c1)OCO3)C2=O	/	-18	-64	-20	-63	-30
SMILES	TAG inh	H9c2 protect	Gli-Sufu block	COUP-TFII inh	Jurkat NFkB inh	697 NFkB inh
O=S1(=O)C=CCN1Cc1cn(Cc2ccccc2)nn1	/	/	/	1	/	/
COc1cccc(OCC(O)CN2CCC(CN3C(=O)c4cccc5cccc(c45)C3=O)CC2)c1 (stereo not drawn)	-10	2	8	28	-17	-66
O=c1c(O)c(-c2ccccc2)oc2cc(O)cc(O)c12	/	5	-6	-2	-11	-1
COc1ccc(CSc2nc3ccccc3c(=O)[nH]2)cc1F	5	53*	-8	19	-2	6
COc1ccc(-c2cc(=O)oc3c(O)c(O)ccc23)cc1	/	63*	8	-7	-8	-25
Fc1ccc(-[n+]2nc(Nc3ccccc3)sc2-c2c(Cl)cccc2Cl)cc1	16	-28	36	-9	2	-67
CCCC(=O)Nc1cc(-c2nnc(OC)c3ccccc23)ccc1N1CCCCC1	/	/	/	/	14	14
COc1ccc2[nH]c3c(c2c1)CCN[C@]31C(=O)N(C)c2ccc(Br)cc21	/	/	/	-27	/	/
CC(=O)OCCCN1CCC2(CCCCC2)C1=O	/	/	/	-6	/	/
CSc1nc(-c2ccccc2)nn1C(=O)c1ccco1	-14	15	-4	-9	-2	-3
COc1ccc(/C=C/S(=O)(=O)NC2CCCC2)c(CNC(=O)OC(C)(C)C)c1	/	/	/	3	/	/
Cc1ccc(N2CC(C(=O)NCc3n[nH]c(=O)c4ccccc34)CC2=O)cc1C (stereo not drawn)	-17	72*	-6	-14	-9	4
COC(=O)N1C[C@H](OC)[C@H]2C[C@@H]1c1ccccc1O2	/	/	/	4	/	/
O=C1Nc2ccccc2C(=O)C1(Cl)Cc1ccccc1 (stereo not drawn)	14	52*	8	10	-11	2
COc1ccc(C(C)=O)cc1CSc1nc2ccccc2c(=O)n1-c1ccccc1	/	4	4	12	2	20
O=[N+]([O-])c1cc2oc3c(c2c(C=NCc2ccccc2)c1O)CCCC3	/	61*	1	2	-3	5
CN(CC(=O)NC1(C)CCS(=O)(=O)C1)S(=O)(=O)c1ccc(Cl)cc1 (stereo not drawn)	0	6	-7	-2	-3	-16
COc1ccc2c(c1)N[C@@](CCN1C(=O)c3ccccc3C1=O)(c1[nH]c3ccccc3c1CCN1C(=O)c3ccccc3C1=O)C2=O	/	/	/	18	/	/
CCN(CC)S(=O)(=O)c1cccc(C(=O)N/N=C/c2ccccn2)c1	4	51*	-33	2	4	17
Cc1c(C#N)c(N)nc2c3c(sc12)NC(=O)CC3c1ccccc1 (stereo not drawn)	/	50*	16	-8	-4	-7
O=C(NC1CCCCN(Cc2cccc(Cl)c2)C1=O)c1ccc(-c2ccccc2)cc1 (stereo not drawn)	/	/	/	5	/	/
